Assay results published in ChEMBL document CHEMBL3988442, “University of Dundee, Small-Polar-MMV Screening Library” (2021).

The compounds below were run against AMP-activated protein kinase, AMPK (Homo sapiens) (UniProt P54646+O43741+P54619+Q9UGJ0+Q9Y478+Q13131+Q9UGI9) (assay: AMP-dependent Kinase enzyme assay. An in vitro enzyme assay that detects ADP turnover that is directly proportional to AMPK activity. This uses naive AMPK that is activated during the assay with MK-8722). Conditions: 30 µM.
Assay type: functional
Design: scale not given: direction of the effect not stated beside the values

| SMILES | Percent Effect |
| --- | --- |
| CCOc1ccccc1-n1c(C2CCC2)n[nH]c1=O | 13.5% |
| CN(CCc1cccs1)CCc1nccs1 | -4.34% |
| Cc1ccc(F)c2c1N(C(=O)c1ccc(S(C)(=O)=O)cc1)CCC2 | 0.782% |
| CCNc1ncc(C(=O)NCc2csc(-c3cnccn3)n2)cn1 | -2.88% |
| CCCn1nnnc1COC(=O)C1COc2ccccc2O1 (stereo not given) | 3% |
| OCc1csc(N2C[C@@H](CN3CCCCCC3)[C@@H](CO)C2)n1 | -3.32% |
| CN(Cc1csc2ccccc12)C(=O)NC1CCS(=O)(=O)C1 (stereo not given) | 8.42% |
| Cc1cc(N(C)C)nc(N2CCn3c(nnc3C(C)C)C2)n1 | 8.26% |
| COc1c(F)cc(-c2cccc3c2OC(CN)C3)cc1F (stereo not given) | -4.2% |
| O=C(CC1CCCC1)NCCS(=O)(=O)N1CCN(c2ccccn2)CC1 | -2.11% |
| Cc1nc(CNC(=O)Nc2cc(F)ccc2N2CCN(C)CC2)no1 | 13.3% |
| Cc1noc(CCCc2nc(C3CCOC3)no2)n1 (stereo not given) | 10.8% |
| Cc1ccc2[nH]c(CN(C)Cc3ccccc3C(=O)O)nc2c1 | 4.71% |
| O=C(O)c1ccc(C2CCCN(C(=O)c3ccc[nH]3)C2)cc1 (stereo not given) | 3.76% |
| Nc1nccnc1C(=O)NC1CCCN(Cc2c(F)cccc2F)C1 (stereo not given) | 26.8% |
| Cc1cc(=O)n2nc(Oc3cccc(C(N)=O)c3)sc2n1 | -11.1% |
| CSc1nccc(N2CCC3(CCCN(Cc4cccc(C)c4)C3)C2)n1 (stereo not given) | 5.62% |
| O=C(COc1cc(Cl)cc(Cl)c1)NCc1nncn1C1CC1 | -6.22% |
| COc1cccc(S(=O)(=O)N2CCN(C)[C@@H]3CS(=O)(=O)C[C@@H]32)c1 | 1.52% |
| CCc1cc(N2CCC(NCCc3nc(C)c(C)s3)CC2)nc(C)n1 | 4.15% |

| SMILES | Percent Effect |
| --- | --- |
| O=C1NCCCCC1NC(=O)N1CCc2ccccc21 (stereo not given) | -3.02% |
| CC(NC(=O)N1CCC1)c1ccc(S(N)(=O)=O)cc1 (stereo not given) | 7.72% |
| CCn1cc(CN(C)Cc2cnn(-c3ccc(F)cc3)c2)cn1 | 13.6% |
| CC(C)c1ccc(/C=C/CC(=O)NC2CCN(C(N)=O)CC2)cc1 | -2.39% |
| CN(C)CCN(Cc1ccc(F)cc1)C(=O)c1ccn(C)c(=O)c1 | 9.83% |
| Cc1[nH]nc(CCC(=O)N2CCc3ncnc(NCCO)c3CC2)c1C | 3.08% |
| O=C(NCCCc1nnc2ccccn12)c1ccccc1C1CCNC1 (stereo not given) | 1.24% |
| Cc1ccccc1-n1ccnc1S(=O)(=O)Cc1nsc(N(C)C)n1 | -1.55% |
| COC(=O)C(NC(=O)c1cc(C)ccc1C)c1cccnc1 (stereo not given) | 1.93% |
| CCc1ccc(CN2CCN(c3ccc(C#N)cc3)C(=O)C2)nc1 | 3.08% |
| Cn1c(CN2CC[C@](C)(O)C(C)(C)C2)cc2ccccc21 | 12.4% |
| CN1CCCC1CCNC(=O)c1ccccc1-n1cnc(CN)c1 (stereo not given) | 7.02% |
| CN(C)CC(O)Cn1cc(NCc2ccc(Br)cc2)cn1 (stereo not given) | -39.9% |
| CCC(CN1CCCC1)n1cncc1-c1cnn(-c2ccccc2)c1 (stereo not given) | 20% |
| C[C@@H]1CN(c2cccnn2)CC[C@@]1(O)C1CCOCC1 | 2.06% |
| COc1ccccc1OCCc1nnc(NC(=O)C2CC23CCC3)s1 (stereo not given) | 8.73% |
| CCOc1ccccc1C(C(=O)O)N(C)Cc1cc(C)[nH]n1 (stereo not given) | 5.49% |
| O=C(NCc1nnnn1-c1ccccc1)c1ccc(C2CCCO2)s1 (stereo not given) | 1.57% |
| COC(=O)c1ccc(N(C(=O)c2cccnc2C)C(C)C)c(C)c1 | -5.67% |
| CN(C)Cc1cccc(-c2cccnc2C(=O)NCc2cn(C)cn2)c1 | 23.4% |
